In PubChem BioAssay (NCI):
Compounds without any hit were thinned out: in the full panel of roughly 83,000, 20% have a hit.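 A percent growth of 40 corresponds to 60% growth inhibition; 0 means no net growth; -100 means all cells died. Active threshold: below 10.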 A number with no mark means an inactive call. Activity calls are given as the source filed them.

Assays:
Assay in all cases: NCI-60 one-dose screen, 48 h (100 = growth as untreated, 0 = no growth, -100 = all killed)
Settings in all cases: 10 µM unless noted
HCT-15 colon = test system: HCT-15 colon
HT29 colon = test system: HT29 colon
SNB-75 CNS = test system: SNB-75 CNS
SNB-19 CNS = test system: SNB-19 CNS
U251 CNS = test system: U251 CNS
PC-3 prostate = test system: PC-3 prostate
SK-MEL-5 melanoma = test system: SK-MEL-5 melanoma
UACC-62 melanoma = test system: UACC-62 melanoma
LOX IMVI melanoma = test system: LOX IMVI melanoma
SK-MEL-28 melanoma = test system: SK-MEL-28 melanoma

| SMILES | growth (HCT-15 colon) | growth (HT29 colon) | growth (SNB-75 CNS) | growth (SNB-19 CNS) | growth (U251 CNS) | growth (PC-3 prostate) | growth (SK-MEL-5 melanoma) | growth (UACC-62 melanoma) | growth (LOX IMVI melanoma) | growth (SK-MEL-28 melanoma) |
| --- | --- | --- | --- | --- | --- | --- | --- | --- | --- | --- |
| COc1cc(/C=C2/C=C(c3ccccc3)N(CCc3ccc(S(N)(=O)=O)cc3)C2=O)cc(OC)c1OC | 100% | 94.7% | 71.9% | 101% | 87% | 44.2% | 90.7% | 89.6% | 101% | 119% |
| N#CSc1c[nH]c2cccc(/C=C/C(=O)/C=C(/C=C/c3cccc4[nH]cc(SC#N)c34)OB(F)F)c12 | -73.6% (active) | -74.5% (active) | -31.5% (active) | 19.1% | -83.3% (active) | -19.6% (active) | -74.1% (active) | -50.5% (active) | -85.4% (active) | -47.9% (active) |
| CSc1nc2ncc([N+](=O)[O-])c(=O)n2[nH]1 | 105% | 107% | 93% | 103% | 102% | 98.1% | 103% | 101% | 101% | 105% |
| Cc1[nH]c(C(=O)Nc2ccc(C(=O)N3CCN(c4cc5c(cc4F)c(=O)c(C(=O)O)cn5C4CC4)CC3)cc2OC(C)C)c(Cl)c1Cl | 18.1% | 37.3% | 67.8% | 89.8% | 36.4% | 59.1% | 75.3% | 81.8% | 21.6% | 86.6% |
| O=c1c2cnn(-c3ccccc3)c2n2c(CN3CCOCC3)nnc2n1-c1ccccc1 | 101% | 74.9% | 98% | 106% | 89.4% | 78.2% | 102% | 98% | 96.9% | 107% |
| CC(C)COc1nc2c(c(=O)n(C)c(=O)n2C)n1C | 97% | 99.8% | 82.4% | 99.9% | 101% | 102% | 86.7% | 93.8% | 105% | 106% |
| Cc1cn(-c2cc(NC(=O)c3cncc(C#Cc4cnc(N)c5ncccc45)c3)cc(C(F)(F)F)c2)cn1 | 59.6% | 35.4% | 89.4% | 106% | 85.7% | 84.7% | 18.3% | 35.2% | 21.5% | 40.5% |
| C#CCOc1ccc2ncnc(Nc3ccc(NC(=O)C=C)cc3)c2c1 | -14.8% (active) | -34.9% (active) | 70% | 17.6% | -22.9% (active) | 3.24% (active) | 13.1% | -68.7% (active) | -82.6% (active) | 2.36% (active) |
| C=CCc1c(O)c(C(=O)/C=C/c2ccccc2)c(OC)c2ccoc12 | 39.6% | 27.9% | 72.9% | 46.6% | 26.8% | 33.9% | 33.3% | 41.3% | 35.2% | 64.6% |
| Cn1cc(-c2ccc3nc(-c4ccc(CC(=O)ONc5cc(C(C)(C)C)on5)cc4)cnc3c2)cn1 | 16.5% | 39.6% | 37.4% | 67.4% | 32.3% | 34.8% | 58.8% | 27.6% | 30.5% | 44.4% |
| CCCC/C(CC)=N\NS(=O)(=O)c1ccc([N+](=O)[O-])cc1 | 107% | 106% | 90.4% | 95.2% | 88.6% | 84.5% | 98.2% | 98.5% | 94.2% | 108% |
| CCOC(=O)c1c(NC(=O)c2cccc(C(F)(F)F)c2)sc2c(CN(C)C)c(O)ccc12 | 10.6% | 13.5% | 83% | 88.4% | 16.5% | 60.3% | 93.6% | 102% | 16.5% | 17% |
| O=C(Nc1ccc(OS(=O)(=O)c2ccc(F)cc2)cc1)C1CCCCCC1 | 54.7% | 31.6% | 102% | 89.4% | 72.9% | 88.3% | 71.9% | 85.5% | 86.7% | 109% |
| CC(=O)O[C@@H]1C[C@]2(C(C)C)O[C@@]1(C)[C@@H]1CCC(C)=C1[C@@H]2OC(=O)/C=C/c1ccccc1 | 87.2% | 74.8% | 89.1% | 102% | 91.2% | 56.5% | 90.7% | 83.6% | 83.3% | 97.3% |
| C=C1C(=O)O[C@H]2[C@H]1CC/C(COC(=O)/C=C\C(=O)NCc1ccc(Cn3c(=O)sn(CCI)c3=O)cc1)=C\CC[C@@]1(C)O[C@@H]21 | 15.6% | 26.3% | 99.1% | 99% | 70% | 69% | 101% | 55.4% | 14% | 40.4% |
| CC(C)c1ccc(Cc2cnc(NC(=O)c3cc(Br)cs3)s2)cc1 | 21.6% | 7.43% (active) | -3.65% (active) | 42.9% | 18.6% | 26.7% | 10.1% | 42.5% | 41.3% | 53.5% |
| C#CCNC(=O)[C@H](CC)[C@H]1CC[C@H](C)[C@H]([C@@H](C)[C@H](O)[C@H](C)C(=O)[C@H](CC)C2O[C@]3(C=CC(=O)[C@]4(CC[C@@](C)([C@H]5CC[C@](O)(CC)[C@H](C)O5)O4)O3)[C@H](C)C[C@@H]2C)O1 (stereo not given in full) | 28.8% | 29.3% | -19.5% (active) | 42.1% | 52.2% | 21% | 7.94% (active) | 41.3% | 32.3% | 58.6% |
| COc1cc2nc3cc([N+](=O)[O-])ccc3c(NCCNCC(C)O)c2cc1OC (stereo not given) | 23.4% | 2.64% (active) | -59.9% (active) | -10.4% (active) | -25.3% (active) | -38.6% (active) | -82.4% (active) | -56.8% (active) | -35.7% (active) | -20% (active) |
| O=C(Nc1nc2ccc(C(=O)N3CCN(/C=C/c4ccccc4)CC3)cc2s1)c1ccc(NCCc2ccccc2)c([N+](=O)[O-])c1 | 22.4% | 5.52% (active) | 79% | 70.2% | 42.3% | 45% | 15% | 58.3% | 47.4% | 76% |
| COC(=O)c1c2c(c(C)[n+]([O-])c1C)C(=O)C(NCc1cccc(OC)c1)=CC2=O | 11.9% | 11.4% | 132% | 19.2% | -1.83% (active) | 6.62% (active) | -54.8% (active) | -13.3% (active) | 22% | 86.6% |
| Cc1ccc(NC(=O)Cn2cc(CN3CCN(c4ccnc5cc(Cl)ccc45)CC3)nn2)cc1 | 84.7% | 105% | 70.7% | 89.2% | 89.4% | 63.1% | 77.7% | 77.7% | 82.4% | 104% |
| C[PH+](c1nc2ccccc2nc1[PH+](C)C(C)(C)C)C(C)(C)C.C[PH+](c1nc2ccccc2nc1[PH+](C)C(C)(C)C)C(C)(C)C.[Au+].[Cl-] (stereo not given) | -80.9% (active) | -100% (active) | -98.4% (active) | -100% (active) | -86.8% (active) | -83.9% (active) | -100% (active) | -79.5% (active) | -85.5% (active) | -85% (active) |
| COc1ccc(-c2cc(-c3cccnc3)nc3sc4c(=O)[nH]c(-c5ccc(Cl)cc5)nc4c23)cc1OC | 97% | 96.3% | 87.4% | 95.9% | 82.7% | 90.4% | 89.9% | 90.5% | 86% | 102% |
| COc1ccc(C/C(C)=C(/c2ccc(OCCN(C)C)cc2)c2ccc(OC(=O)NCc3ccccc3)cc2)cc1 | 24.3% | -13.7% (active) | 77.7% | 85.6% | 45.7% | 68.4% | 63.1% | 69.3% | -12% (active) | 54.6% |
| COc1ccc(OC)c(-c2nc(SCC(=O)c3ccc(C#N)cc3)[nH]c(=O)c2C#N)c1 | 96.9% | 108% | 93.7% | 97.6% | 103% | 94.5% | 106% | 94.7% | 94.7% | 102% |
| CCCn1cc2c(=O)nc3sc(Cc4ccccc4)c(C)n3c2n1 | 106% | 98% | 97.6% | 98% | 93.2% | 98.5% | 107% | 95% | 94% | 123% |
